Results: PubChem BioAssay (NCI)
The panel holds about 79,000 compounds, 15% with a hit somewhere; the sample as a whole holds those more often. Active and inactive are the calls of the source. Cut-off read from the data, not from the text of the source: active = growth inhibition above about 70%; inactive = the rest.

Columns and labels:
[1] = NCI Yeast Anticancer Drug Screen. Data for the mec2-1 strain (AID 157); conditions: S. cerevisiae mec2-1 strain, active compounds read high
Procedure, shortened: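 Readout is yeast growth inhibition, normalised to vehicle-treated controls, in the mec2-1 strain exposed to compound.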

[2] = NCI Yeast Anticancer Drug Screen. Data for the rad14 strain (AID 159);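 note: 0% = growth of vehicle-treated control cultures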; conditions: S. cerevisiae rad14 strain growth inhibition, active compounds read high
Procedure, shortened: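 Test compounds were applied to a repair-deficient yeast strain. Its growth was then compared with that of cultures given vehicle alone, and inhibition was expressed relative to those controls.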

[3] = NCI Yeast Anticancer Drug Screen. Data for the sgs1 mgt1 strain (AID 161);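 note: 0% = growth of cultures given vehicle only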; conditions: S. cerevisiae sgs1 mgt1 strain, active compounds read high
Procedure, shortened: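 Yeast cells carrying a defined DNA-repair defect were exposed to test compounds. Growth inhibition was measured relative to vehicle-treated controls.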

[4] = NCI Yeast Anticancer Drug Screen. Data for the CLN2oe strain (AID 163);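 note: 0% = growth of vehicle-only control cultures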; conditions: S. cerevisiae CLN2oe strain, active compounds read high
Procedure, shortened: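 Values reflect how much compound exposure reduced yeast growth, referenced to vehicle-exposed cells. Assay organism is a strain with a defined genetic change affecting cell-cycle control.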

[5] = NCI Yeast Anticancer Drug Screen. Data for the cln2 rad14 strain (AID 165);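 note: 0% = growth equal to vehicle treated cultures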; conditions: S. cerevisiae cln2 rad14 strain, active compounds read high
Procedure, shortened: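 Relative to vehicle controls, growth inhibition of compound-treated cln2 rad14 yeast was recorded.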

[6] = NCI Yeast Anticancer Drug Screen. Data for the bub3 strain (AID 167); conditions: S. cerevisiae bub3 mutant strain, active compounds read high
Procedure, shortened: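 Yeast carrying a defined mutation is treated with each compound, and growth is compared with that of vehicle-exposed cells to give inhibition.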

[7] = NCI Yeast Anticancer Drug Screen. Data for the mlh1 strain (AID 171);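 note: 0% = growth of vehicle-treated control cultures of the same strain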; conditions: S. cerevisiae mlh1 strain growth inhibition, active compounds read high
Procedure, shortened: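 Steps: expose the defined-mutant yeast strain to compound; expose a parallel culture to vehicle; measure growth; express compound effect as inhibition relative to the vehicle culture.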

[8] = NCI Yeast Anticancer Drug Screen. Data for the sgs1 strain (AID 173);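 note: 0% = growth of vehicle-only control cultures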; conditions: S. cerevisiae sgs1 mutant, active compounds read high
Procedure, shortened: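 Treat defined-mutant yeast with compound; measure growth; calculate inhibition relative to vehicle-treated cells.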

[9] = NCI Yeast Anticancer Drug Screen. Data for the mlh1 rad18 strain (AID 175); conditions: S. cerevisiae mlh1 rad18 strain growth inhibition, active compounds read high
Procedure, shortened: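 Test agents were incubated with a yeast strain of defined genotype (DNA damage repair defect). Inhibition of growth was derived by comparison with vehicle-exposed cultures.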

[10] = NCI Yeast Anticancer Drug Screen. Data for the rad18 strain (AID 177); conditions: S. cerevisiae rad18 mutant growth inhibition, active compounds read high
Procedure, shortened: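 A genetically defined yeast mutant impaired in DNA damage repair was treated with test compounds, then its growth was measured against cultures receiving vehicle alone.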

[11] = NCI Yeast Anticancer Drug Screen. Data for the rad52 strain (AID 147);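 note: 0% = growth of vehicle-treated control cultures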; conditions: S. cerevisiae rad52 mutant growth inhibition, active compounds read high
Procedure, shortened: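 Screen used a yeast mutant impaired in DNA repair. After compound exposure, growth was measured. Values reflect inhibition compared with vehicle-treated cells.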

[12] = NCI Yeast Anticancer Drug Screen. Data for the wt1 strain (AID 149);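 note: 0% = growth of vehicle-treated wt1 cultures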; conditions: S. cerevisiae wt1 strain (SPY 50644) growth inhibition, active compounds read high
Procedure, shortened: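 wt1 yeast, compound-treated; % growth inhibition vs vehicle control.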

[13] = NCI Yeast Anticancer Drug Screen. Data for the rad50EPP+ strain (AID 151);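 note: 0% = growth of vehicle-treated control cultures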; conditions: S. cerevisiae rad50 mutant strain, active compounds read high
Procedure, shortened: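 Exposing the rad50EPP+ strain to each compound, growth was compared with vehicle-only cultures to give inhibition.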

[14] = NCI Yeast Anticancer Drug Screen. Data for the mgt1 strain (AID 153); conditions: S. cerevisiae mgt1 mutant growth inhibition, active compounds read high
Procedure, shortened: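 Genetically defined yeast (mgt1) treated with compound; inhibition of growth expressed against vehicle-treated controls.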

[15] = NCI Yeast Anticancer Drug Screen. Data for the rad50 strain (AID 155);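 note: 0% = growth of vehicle-only cultures of the same strain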; conditions: S. cerevisiae rad50 strain growth inhibition, active compounds read high
Procedure, shortened: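 Genetically altered yeast (DNA repair pathway); compound treatment; growth inhibition vs vehicle ctrl.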

[16] = NCI Yeast Anticancer Drug Screen. Data for the wt2 strain (AID 169);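 note: 0% = growth of vehicle-treated yeast cultures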; conditions: S. cerevisiae wt2 strain growth inhibition, active compounds read high
Procedure, shortened: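 Values express reduction in yeast growth under compound treatment, referenced to vehicle-treated cells.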

[17] = at 5.0 µM (retest, dose inferred, filed as 0.5)
[18] = at 50.0 µM (retest, dose inferred, filed as 5.0)

Measured: growth inhibition

CCOC(=O)/C(=C\c1cccc(C)c1)C(C)=O
inactive: [1]; [17] -5% | [2]; at 1.2 µM -6% | [2]; at 3.7 µM -7% | [2]; at 11.0 µM 38% | [3]; [17] 19% | [4]; at 1.2 µM 11% | [4]; at 3.7 µM 4% | [4]; at 11.0 µM 55% | [5]; [17] 5% | [6]; at 1.2 µM 1% | [6]; at 3.7 µM 14% | [6]; [17] 55% | [7]; at 1.2 µM 13% | [7]; at 3.7 µM 18% | [8]; at 1.2 µM 22% | [8]; at 3.7 µM 51% | [9]; [17] 15% | [10]; at 1.2 µM 3% | [10]; at 3.7 µM 12% | [10]; at 11.0 µM 65%
active: [1]; at 11.0 µM 71% | [1]; at 33.0 µM 95% | [1]; [18] 96% | [1]; at 50.0 µM 93.5% | [1]; at 100.0 µM 100% | [2]; at 33.0 µM 93% | [2]; at 100.0 µM 99% | [3]; [18] 94% | [3]; at 50.0 µM 92.5% | [4]; at 33.0 µM 92% | [4]; at 100.0 µM 99% | [5]; [18] 88% | [5]; at 50.0 µM 87.5% | [6]; at 11.0 µM 89% | [6]; at 33.0 µM 97% | [6]; [18] 96% | [6]; at 50.0 µM 90.2% | [6]; at 100.0 µM 99% | [7]; at 11.0 µM 80% | [7]; at 33.0 µM 95% | [7]; at 100.0 µM 98% | [8]; at 11.0 µM 84% | [8]; at 33.0 µM 94% | [8]; at 100.0 µM 98% | [9]; [18] 94% | [9]; at 50.0 µM 90.4% | [10]; at 33.0 µM 89% | [10]; at 100.0 µM 98%

CC(C)OP(=O)(OC(C)C)C(=NCCO)NNc1ccc([N+](=O)[O-])cc1
inactive: [11]; at 1.2 µM 8% | [11]; at 3.7 µM 3% | [11]; at 11.0 µM 14% | [11]; at 33.0 µM 31% | [12]; at 1.2 µM -6% | [12]; at 3.7 µM 1% | [12]; at 11.0 µM 6% | [12]; at 33.0 µM 7% | [12]; at 100.0 µM 29% | [13]; at 1.2 µM -2% | [13]; at 3.7 µM 34% | [13]; at 11.0 µM 69% | [14]; at 1.2 µM -34% | [14]; at 3.7 µM -34% | [14]; at 11.0 µM -32% | [14]; at 33.0 µM 0% | [15]; at 1.2 µM -5% | [15]; at 3.7 µM -3% | [15]; [17] 8% | [15]; at 11.0 µM 24% | [15]; at 33.0 µM 59% | [15]; [18] 64% | [1]; at 1.2 µM -23% | [1]; at 3.7 µM -16% | [1]; [17] -2% | [1]; at 11.0 µM -19% | [1]; at 33.0 µM 20% | [1]; [18] 33% | [1]; at 50.0 µM 28.1% | [1]; at 100.0 µM 40% | [2]; at 1.2 µM -10% | [2]; at 3.7 µM 3% | [2]; at 11.0 µM 4% | [2]; at 33.0 µM 3% | [2]; at 100.0 µM 42% | [3]; [17] 1% | [3]; [18] 23% | [4]; at 1.2 µM -17% | [4]; at 3.7 µM 3% | [4]; at 11.0 µM 4% | [4]; at 33.0 µM 44% | [5]; [17] 25% | [5]; [18] 48% | [5]; at 50.0 µM 9.95% | [6]; at 1.2 µM -15% | [6]; at 3.7 µM 22% | [6]; [17] 22% | [6]; at 11.0 µM 49% | [6]; [18] 62% | [6]; at 50.0 µM 56.7% | [16]; at 1.2 µM 1% | [16]; at 3.7 µM -3% | [16]; at 11.0 µM 8% | [16]; at 33.0 µM 26% | [16]; at 100.0 µM 50% | [7]; at 1.2 µM -18% | [7]; at 3.7 µM -22% | [7]; at 11.0 µM 3% | [7]; at 33.0 µM 46% | [9]; [17] 48% | [10]; at 1.2 µM 20% | [10]; at 3.7 µM 0% | [10]; at 11.0 µM 13% | [10]; at 33.0 µM 54%
active: [11]; at 100.0 µM 79% | [13]; at 33.0 µM 93% | [13]; at 100.0 µM 94% | [14]; at 100.0 µM 74% | [15]; at 50.0 µM 86% | [15]; at 100.0 µM 91% | [3]; at 50.0 µM 85% | [4]; at 100.0 µM 90% | [6]; at 33.0 µM 94% | [6]; at 100.0 µM 95% | [7]; at 100.0 µM 87% | [9]; [18] 96% | [9]; at 50.0 µM 72.9% | [10]; at 100.0 µM 91%

Cn1c(-c2ccc(/C=N\N3CCN(/N=C/c4ccc(-c5c[n+]6ccsc6n5C)cc4)CC3)cc2)c[n+]2ccsc12
inactive: [11]; at 1.2 µM 14% | [11]; at 3.7 µM 19% | [11]; at 11.0 µM 20% | [11]; at 33.0 µM 16% | [12]; at 1.2 µM 5% | [12]; at 3.7 µM 18% | [12]; at 11.0 µM 14% | [12]; at 33.0 µM 17% | [13]; at 1.2 µM 30% | [13]; at 3.7 µM 51% | [13]; at 11.0 µM 49% | [13]; at 33.0 µM 59% | [14]; at 1.2 µM 17% | [14]; at 3.7 µM 27% | [14]; at 11.0 µM 25% | [14]; at 33.0 µM 25% | [14]; at 100.0 µM 69% | [15]; at 1.2 µM 21% | [15]; at 3.7 µM 33% | [15]; [17] 12% | [15]; at 11.0 µM 21% | [15]; at 33.0 µM 11% | [15]; [18] 29% | [15]; at 50.0 µM 18% | [1]; at 1.2 µM 50% | [1]; at 3.7 µM 51% | [1]; [17] 14% | [1]; at 11.0 µM 57% | [1]; at 33.0 µM 41% | [1]; [18] 53% | [1]; at 50.0 µM 30.4% | [2]; at 1.2 µM 16% | [2]; at 3.7 µM 10% | [2]; at 11.0 µM 9% | [2]; at 33.0 µM 14% | [2]; at 100.0 µM 59% | [3]; [17] 18% | [3]; [18] 58% | [3]; at 50.0 µM 25.1% | [4]; at 1.2 µM 40% | [4]; at 3.7 µM 48% | [4]; at 11.0 µM 49% | [4]; at 33.0 µM 52% | [5]; [17] 18% | [5]; [18] 18% | [6]; at 1.2 µM 17% | [6]; at 3.7 µM 26% | [6]; [17] 17% | [6]; at 11.0 µM 25% | [6]; at 33.0 µM 40% | [6]; [18] 35% | [6]; at 50.0 µM 16.4% | [16]; at 1.2 µM -43% | [16]; at 3.7 µM -40% | [16]; at 11.0 µM -31% | [16]; at 33.0 µM 0% | [8]; at 1.2 µM 29% | [8]; at 3.7 µM 32% | [8]; at 11.0 µM 32% | [8]; at 33.0 µM 46% | [9]; [17] 34% | [9]; at 50.0 µM -10.8% | [10]; at 1.2 µM 19% | [10]; at 3.7 µM 34% | [10]; at 11.0 µM 24% | [10]; at 33.0 µM 62%
active: [11]; at 100.0 µM 75% | [12]; at 100.0 µM 71% | [13]; at 100.0 µM 78% | [15]; at 100.0 µM 76% | [1]; at 100.0 µM 82% | [4]; at 100.0 µM 76% | [5]; at 50.0 µM 70.5% | [6]; at 100.0 µM 78% | [16]; at 100.0 µM 90% | [8]; at 100.0 µM 88% | [9]; [18] 73% | [10]; at 100.0 µM 89%
